# Assay results reported in PubChem BioAssay (NCATS).
# Records with an inconclusive call do not appear. A call without a number means that no potency is given here. Calls of active or inactive are those of the source. The call rests on the fitted dose curve; in most records, active means well fitted inhibition curve with a large enough effect; inconclusive means small, poorly fitted or top-dose-only effect; inactive means no such curve, though single readings can be large or run the other way.
# Assay: qHTS Screen of the MIPE 4.0 Collection Against Ewings Sarcoma (TC71) (AID 1259253); further: nearly all actives have a fitted effect of over 40% in size
# Conditions: TC71 Ewing sarcoma viability, CellTiter-Glo, 48 h; series mostly up to 45.8 µM
# Method in brief: (§1)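 Compound titrations go onto adherent log-phase cells 4 h after seeding, incubate 48 h at 37C, then CellTiter-Glo luminescence reports viability relative to DMSO and cell-free controls.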
# Potency means the concentration at half of the fitted maximal effect.
row,SMILES,Potency
1,CC(C)OC(=O)C(C(=O)OC(C)C)=C1SC=CS1,inactive
2,CCOC(=O)[C@H](CCc1ccccc1)N[C@H]1CCc2ccccc2N(CC(=O)O)C1=O,20.9 µM (active)
3,S=P(N1CC1)(N1CC1)N1CC1,16.6 µM (active)
4,Nc1nc(F)nc2c1ncn2[C@@H]1O[C@H](CO)[C@@H](O)[C@@H]1O,0.372 µM (active)
5,CNS(=O)(=O)CCc1ccc2[nH]cc(C3CCN(C)CC3)c2c1,0.235 µM (active)
6,CC1CC2C3CCC4=CC(=O)C=C[C@]4(C)[C@@]3(F)[C@@H](O)C[C@]2(C)[C@@]1(O)C(=O)CO (stereo partly drawn),inactive
7,Nc1nc(=S)c2[nH]cnc2[nH]1,0.935 µM (active)
8,Cc1nnc(NS(=O)(=O)c2ccc(N)cc2)s1,10.5 µM (active)
9,Cc1c(-c2ccc(O)cc2)n(Cc2ccc(OCCN3CCCCCC3)cc2)c2ccc(O)cc12,inactive
10,O=S(=O)(O)CCS,inactive
11,CCCCc1oc2ccc(NS(C)(=O)=O)cc2c1C(=O)c1ccc(OCCCN(CCCC)CCCC)cc1,20.9 µM (active)
12,COc1cc([C@@H]2c3cc4c(cc3[C@H](O)[C@H]3COC(=O)[C@H]23)OCO4)cc(OC)c1OC,inactive
13,O=C(NCC1CN(c2ccc(N3CCOCC3=O)cc2)C(=O)O1)c1ccc(Cl)s1 (stereo not drawn),inactive
14,NC(=O)N1c2ccccc2CC(=O)c2ccccc21,inactive
15,CC(=O)[C@H]1CC[C@H]2[C@@H]3CCC4=CC(=O)CC[C@]4(C)[C@H]3CC[C@]12C,3.32 µM (active)
16,Cc1onc(-c2ccccc2Cl)c1C(=O)N[C@@H]1C(=O)N2[C@@H]1SC(C)(C)[C@@H]2C(=O)O,inactive
17,Cc1cccc(Nc2ccncc2S(=O)(=O)NC(=O)NC(C)C)c1,inactive
18,CCn1cc(C(=O)O)c(=O)c2cc(F)c(N3CCN(C)CC3)cc21,inactive

row,SMILES,Potency
1,CCCc1nc(C)c2c(=O)[nH]c(-c3cc(S(=O)(=O)N4CCN(CC)CC4)ccc3OCC)nn12,8.33 µM (active)
2,O[C@@H](CNC[C@H](O)[C@H]1CCc2cc(F)ccc2O1)[C@@H]1CCc2cc(F)ccc2O1,20.9 µM (active)
3,CN1CCN(c2c(F)cc3c(=O)c(C(=O)O)cn(CCF)c3c2F)CC1,inactive
4,CS(=O)(=O)c1ccc([C@@H](O)[C@@H](CO)NC(=O)C(Cl)Cl)cc1,16.6 µM (active)
5,N[C@@H](Cc1ccc(O)c(O)c1)C(=O)O,inactive
6,CC(C)NCC(O)c1ccc(NS(C)(=O)=O)cc1 (stereo not drawn),16.6 µM (active)
7,CNNCc1ccc(C(=O)NC(C)C)cc1,inactive
8,O=C(O)c1cc(=O)[nH]c(=O)[nH]1,inactive
9,O=c1cc(O)c(Cl)c[nH]1,inactive
10,COc1ccc(C(=O)CC(=O)c2ccc(C(C)(C)C)cc2)cc1,1.66 µM (active)
11,CCN(CC)CC#CCOC(=O)C(O)(c1ccccc1)C1CCCCC1 (stereo not drawn),inactive
12,CN(CCOc1ccc(CC2SC(=O)NC2=O)cc1)c1ccccn1 (stereo not drawn),10.5 µM (active)
13,C[C@@H]1C[C@H]2[C@@H]3CCC4=CC(=O)C=C[C@]4(C)[C@@]3(Cl)[C@@H](O)C[C@]2(C)[C@@]1(OC(=O)c1ccco1)C(=O)CCl,4.69 µM (active)
14,COCCCOc1cc(C[C@@H](C[C@H](N)[C@@H](O)C[C@H](C(=O)NCC(C)(C)C(N)=O)C(C)C)C(C)C)ccc1OC,inactive
15,CC(C)(C)C(=O)OCOP(=O)(COCCn1cnc2c(N)ncnc21)OCOC(=O)C(C)(C)C,0.833 µM (active)
16,NC(=O)c1cccnc1,inactive
17,Oc1c(Cl)cc(Cl)c2cccnc12,10.5 µM (active)

# Assay: qHTS Screen of the MIPE 4.0 Collection Against Ewings Sarcoma (EW8) (AID 1259255); further: nearly all actives have a fitted effect of over 35% in size
# Conditions: EW8 Ewing sarcoma viability, CellTiter-Glo, 48 h; series mostly up to 45.8 µM
# Method in brief: as §1
row,SMILES,Potency
1,CC(C)OC(=O)C(C(=O)OC(C)C)=C1SC=CS1,inactive
2,O=S(=O)(O)CCS,inactive
3,CC(=O)CC(c1ccccc1)c1c(O)c2ccccc2oc1=O (stereo not drawn),inactive
4,O=c1cc(O)c(Cl)c[nH]1,inactive
5,C[C@@H]1C[C@H]2[C@@H]3CCC4=CC(=O)C=C[C@]4(C)[C@@]3(Cl)[C@@H](O)C[C@]2(C)[C@@]1(OC(=O)c1ccco1)C(=O)CCl,11.8 µM (active)
6,COCCCOc1cc(C[C@@H](C[C@H](N)[C@@H](O)C[C@H](C(=O)NCC(C)(C)C(N)=O)C(C)C)C(C)C)ccc1OC,inactive

# Assay: qHTS Screen of the MIPE 4.0 Collection Against Ewings Sarcoma (TC32) (AID 1259256); further: nearly all actives have a fitted effect of over 45% in size
# Conditions: TC32 Ewing sarcoma viability, CellTiter-Glo, 48 h; series mostly up to 45.8 µM
# Method in brief: as §1
row,SMILES,Potency
1,CC(C)OC(=O)C(C(=O)OC(C)C)=C1SC=CS1,inactive
2,CCOC(=O)[C@H](CCc1ccccc1)N[C@H]1CCc2ccccc2N(CC(=O)O)C1=O,23.5 µM (active)
3,S=P(N1CC1)(N1CC1)N1CC1,2.64 µM (active)
4,Nc1nc(F)nc2c1ncn2[C@@H]1O[C@H](CO)[C@@H](O)[C@@H]1O,1.32 µM (active)
5,CNS(=O)(=O)CCc1ccc2[nH]cc(C3CCN(C)CC3)c2c1,1.48 µM (active)
6,Nc1nc(=S)c2[nH]cnc2[nH]1,0.526 µM (active)
7,Cc1c(-c2ccc(O)cc2)n(Cc2ccc(OCCN3CCCCCC3)cc2)c2ccc(O)cc12,inactive
8,O=S(=O)(O)CCS,inactive
9,CCCCc1oc2ccc(NS(C)(=O)=O)cc2c1C(=O)c1ccc(OCCCN(CCCC)CCCC)cc1,20.9 µM (active)
10,CC(=O)[C@H]1CC[C@H]2[C@@H]3CCC4=CC(=O)CC[C@]4(C)[C@H]3CC[C@]12C,3.72 µM (active)
11,Cc1cccc(Nc2ccncc2S(=O)(=O)NC(=O)NC(C)C)c1,inactive
12,CCn1cc(C(=O)O)c(=O)c2cc(F)c(N3CCN(C)CC3)cc21,inactive
13,O[C@@H](CNC[C@H](O)[C@H]1CCc2cc(F)ccc2O1)[C@@H]1CCc2cc(F)ccc2O1,23.5 µM (active)
14,CN1CCN(c2c(F)cc3c(=O)c(C(=O)O)cn(CCF)c3c2F)CC1,inactive
15,N[C@@H](Cc1ccc(O)c(O)c1)C(=O)O,inactive
16,CNNCc1ccc(C(=O)NC(C)C)cc1,inactive
17,O=c1cc(O)c(Cl)c[nH]1,inactive
18,COc1ccc(C(=O)CC(=O)c2ccc(C(C)(C)C)cc2)cc1,1.66 µM (active)
19,CCN(CC)CC#CCOC(=O)C(O)(c1ccccc1)C1CCCCC1 (stereo not drawn),inactive
20,NC(=O)c1cccnc1,inactive
21,O=S(=O)(c1cccc2cnccc12)N1CCCNCC1,inactive
22,Oc1c(Cl)cc(Cl)c2cccnc12,7.43 µM (active)
